This passage reports binding signal results from paper PMC7862700, “An all-to-all approach to the identification of sequence-specific readers for epigenetic DNA modifications on cytosine”.

Holding throughout (experiment): DAPPL (digital affinity profiling via proximity ligation, sequencing); 10 mM Tris-HCl pH 7.5, 50 mM NaCl, 1 mM DTT, 4% glycerol, room temperature, 30 min; GST-TFs on glutathione beads, 16-mer random dsDNA library, 0.1% formaldehyde crosslink after washing; high values mean tight binding
For experiment [1], the target named is T1, FEV (Homo sapiens, UniProt Q99581 1-238).
T1 sequence: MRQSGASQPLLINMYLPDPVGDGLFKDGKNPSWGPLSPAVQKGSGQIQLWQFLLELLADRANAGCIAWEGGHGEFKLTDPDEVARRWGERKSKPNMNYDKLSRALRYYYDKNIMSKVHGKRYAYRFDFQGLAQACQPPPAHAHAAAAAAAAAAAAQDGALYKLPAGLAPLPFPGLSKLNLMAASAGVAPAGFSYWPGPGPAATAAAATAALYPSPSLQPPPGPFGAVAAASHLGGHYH
Particulars: protein: recombinant; tags: N-terminal GST; dsDNA, one strand shown. Summed up: (§1)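 A tag-only sample was pooled with DNA-barcoded human transcription factors that had been expressed in yeast as GST fusions and captured on glutathione beads. The pools were incubated for 30 min at room temperature with 200 nmole of a random double-stranded 16-mer DNA library in Tris/NaCl/DTT/glycerol buffer, then washed, crosslinked with 0.1% formaldehyde, proximity-ligated (BsaI/T4 ligase, 1 h, 37 °C), PCR-amplified and sequenced on an Illumina NextSeq500. Binding signal is each hexamer's read frequency for a factor divided by its frequency for the tag-only sample.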

Experiment [2] addresses ETV5 (Homo sapiens, UniProt P41161 1-510). Particulars: protein: recombinant; tags: N-terminal GST; dsDNA, one strand shown. The gist of the method: as §1
Experiment [3] has as its target HSF1 (Homo sapiens, UniProt Q00613 1-529). Particulars: protein: recombinant; tags: N-terminal GST; chain copies: 3; dsDNA, one strand shown. Summed up:
as §1

In experiment [4] the target is T2, SPIC (Homo sapiens, UniProt Q8N5J4 1-248).
T2 sequence: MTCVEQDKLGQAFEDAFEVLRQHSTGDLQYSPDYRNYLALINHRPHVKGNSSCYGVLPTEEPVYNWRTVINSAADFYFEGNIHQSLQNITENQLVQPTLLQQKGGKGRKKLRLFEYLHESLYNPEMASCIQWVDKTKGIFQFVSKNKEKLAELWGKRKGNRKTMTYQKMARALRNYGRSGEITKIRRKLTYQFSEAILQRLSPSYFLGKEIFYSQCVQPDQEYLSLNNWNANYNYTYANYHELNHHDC
Particulars: protein: recombinant; tags: N-terminal GST; dsDNA, one strand shown. The gist of the method: as §1

Experiment [5] has as its target ELF4 (Homo sapiens, UniProt Q99607 1-663). Particulars: protein: recombinant; tags: N-terminal GST; dsDNA, one strand shown. Summed up:
as §1

Experiment [6] deals with T3, ELK4 (Homo sapiens, UniProt P28324-2 1-405).
T3 sequence: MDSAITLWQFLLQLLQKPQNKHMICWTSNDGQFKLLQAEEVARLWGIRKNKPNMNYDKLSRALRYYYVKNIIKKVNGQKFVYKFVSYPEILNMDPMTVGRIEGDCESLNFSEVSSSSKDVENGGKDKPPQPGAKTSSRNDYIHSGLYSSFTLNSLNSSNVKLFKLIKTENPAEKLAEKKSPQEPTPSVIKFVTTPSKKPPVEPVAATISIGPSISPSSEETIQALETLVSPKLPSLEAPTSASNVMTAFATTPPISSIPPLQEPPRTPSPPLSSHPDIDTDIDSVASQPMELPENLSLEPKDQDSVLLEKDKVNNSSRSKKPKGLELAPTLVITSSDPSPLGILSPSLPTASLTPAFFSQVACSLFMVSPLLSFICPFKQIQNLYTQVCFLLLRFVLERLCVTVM
Particulars: protein: recombinant; tags: N-terminal GST; dsDNA, one strand shown. The gist of the method:
as §1

The target in experiment [7] is T4, ETV2 (Homo sapiens, UniProt O00321 1-342).
T4 sequence: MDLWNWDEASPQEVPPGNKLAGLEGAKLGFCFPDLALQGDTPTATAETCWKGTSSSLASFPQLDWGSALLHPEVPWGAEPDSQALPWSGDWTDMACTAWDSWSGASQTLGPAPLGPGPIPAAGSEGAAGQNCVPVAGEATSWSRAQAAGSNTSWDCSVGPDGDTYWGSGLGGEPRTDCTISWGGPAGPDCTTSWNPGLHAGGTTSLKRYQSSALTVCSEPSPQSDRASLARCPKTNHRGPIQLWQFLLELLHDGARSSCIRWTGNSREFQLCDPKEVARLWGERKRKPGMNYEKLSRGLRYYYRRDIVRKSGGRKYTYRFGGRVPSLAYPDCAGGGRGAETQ
Particulars: protein: recombinant; tags: N-terminal GST; dsDNA, one strand shown. The gist of the method: as §1

The target in experiment [8] is T5, ELF3 (Homo sapiens, UniProt P78545 1-371).
T5 sequence: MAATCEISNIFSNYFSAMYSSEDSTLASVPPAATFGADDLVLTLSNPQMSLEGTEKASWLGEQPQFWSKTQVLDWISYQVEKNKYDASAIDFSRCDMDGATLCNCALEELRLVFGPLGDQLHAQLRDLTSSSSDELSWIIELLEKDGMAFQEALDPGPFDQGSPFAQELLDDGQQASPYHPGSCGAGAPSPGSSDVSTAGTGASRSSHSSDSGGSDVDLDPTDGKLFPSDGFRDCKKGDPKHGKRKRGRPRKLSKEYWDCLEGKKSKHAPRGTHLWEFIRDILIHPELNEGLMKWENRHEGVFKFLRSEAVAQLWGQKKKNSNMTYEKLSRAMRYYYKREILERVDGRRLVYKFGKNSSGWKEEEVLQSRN
Particulars: protein: recombinant; tags: N-terminal GST; dsDNA, one strand shown. Summed up:
as §1

Experiment [9] concerns the target CRX (Homo sapiens, UniProt O43186 1-299). Particulars: protein: recombinant; tags: N-terminal GST; dsDNA, one strand shown. The gist of the method: as §1
Experiment [10] concerns the target ETV1 (Homo sapiens, UniProt P50549 1-477). Particulars: protein: recombinant; tags: N-terminal GST; dsDNA, one strand shown. Summed up: as §1
For experiment [11], the target named is T6, ERF (Homo sapiens, UniProt P50548 1-548).
T6 sequence: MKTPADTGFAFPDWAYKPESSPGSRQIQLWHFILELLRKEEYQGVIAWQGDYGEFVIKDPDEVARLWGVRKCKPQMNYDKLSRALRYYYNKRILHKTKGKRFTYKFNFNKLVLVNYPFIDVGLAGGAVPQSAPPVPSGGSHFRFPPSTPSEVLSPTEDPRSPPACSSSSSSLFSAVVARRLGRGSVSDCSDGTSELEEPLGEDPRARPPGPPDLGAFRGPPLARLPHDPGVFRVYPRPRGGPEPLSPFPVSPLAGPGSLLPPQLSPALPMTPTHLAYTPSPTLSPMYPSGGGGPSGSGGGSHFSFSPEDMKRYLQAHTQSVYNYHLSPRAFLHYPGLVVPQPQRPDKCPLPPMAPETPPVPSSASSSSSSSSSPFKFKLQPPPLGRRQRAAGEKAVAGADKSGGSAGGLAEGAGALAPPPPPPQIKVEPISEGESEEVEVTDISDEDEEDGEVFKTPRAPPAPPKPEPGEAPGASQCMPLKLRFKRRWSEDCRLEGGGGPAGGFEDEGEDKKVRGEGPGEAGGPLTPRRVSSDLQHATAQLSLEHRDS
Particulars: protein: recombinant; tags: N-terminal GST; dsDNA, one strand shown. The gist of the method:
as §1

For experiment [12], the target named is T7, ETV3L (Homo sapiens, UniProt Q6ZN32 1-361).
T7 sequence: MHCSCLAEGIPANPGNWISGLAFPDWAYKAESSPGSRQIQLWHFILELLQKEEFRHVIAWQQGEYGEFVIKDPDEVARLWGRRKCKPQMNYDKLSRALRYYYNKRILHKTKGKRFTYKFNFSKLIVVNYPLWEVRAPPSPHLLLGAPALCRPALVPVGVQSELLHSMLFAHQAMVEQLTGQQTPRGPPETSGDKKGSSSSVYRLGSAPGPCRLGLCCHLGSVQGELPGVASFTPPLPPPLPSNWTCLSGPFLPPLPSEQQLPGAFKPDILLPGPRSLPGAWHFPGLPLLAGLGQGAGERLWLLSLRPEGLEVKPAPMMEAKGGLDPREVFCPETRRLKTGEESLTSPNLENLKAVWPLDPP
Particulars: protein: recombinant; tags: N-terminal GST; dsDNA, one strand shown. Summed up:
as §1

Experiment [13] concerns the target T8, ETS2 (Homo sapiens, UniProt P15036 1-469).
T8 sequence: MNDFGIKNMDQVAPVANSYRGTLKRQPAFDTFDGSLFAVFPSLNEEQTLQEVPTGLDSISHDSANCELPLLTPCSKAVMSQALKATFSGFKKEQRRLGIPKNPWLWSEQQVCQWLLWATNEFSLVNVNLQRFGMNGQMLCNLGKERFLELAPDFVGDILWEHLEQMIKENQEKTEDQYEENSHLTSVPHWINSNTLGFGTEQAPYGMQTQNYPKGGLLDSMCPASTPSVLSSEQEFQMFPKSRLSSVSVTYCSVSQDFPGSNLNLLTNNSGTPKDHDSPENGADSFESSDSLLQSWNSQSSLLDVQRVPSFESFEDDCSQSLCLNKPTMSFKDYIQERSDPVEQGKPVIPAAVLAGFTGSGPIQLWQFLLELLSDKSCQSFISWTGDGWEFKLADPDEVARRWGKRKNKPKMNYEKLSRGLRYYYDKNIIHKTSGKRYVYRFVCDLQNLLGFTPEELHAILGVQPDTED
Particulars: protein: recombinant; tags: N-terminal GST; dsDNA, one strand shown. The gist of the method:
as §1

Experiment [14] addresses T9, SPDEF (Homo sapiens, UniProt O95238 1-335).
T9 sequence: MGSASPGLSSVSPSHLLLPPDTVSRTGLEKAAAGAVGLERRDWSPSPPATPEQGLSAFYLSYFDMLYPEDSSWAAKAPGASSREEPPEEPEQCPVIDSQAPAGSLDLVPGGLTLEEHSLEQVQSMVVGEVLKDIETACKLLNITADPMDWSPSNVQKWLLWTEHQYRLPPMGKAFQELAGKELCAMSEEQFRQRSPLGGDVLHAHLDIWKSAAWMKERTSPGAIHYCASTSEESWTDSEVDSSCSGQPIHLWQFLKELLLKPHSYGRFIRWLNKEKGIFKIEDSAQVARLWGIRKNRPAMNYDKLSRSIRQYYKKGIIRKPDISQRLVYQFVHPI
Particulars: protein: recombinant; tags: N-terminal GST; dsDNA, one strand shown. The gist of the method:
as §1

In experiment [15] the target is T10, ETV7 (Homo sapiens, UniProt Q9Y603 1-341).
T10 sequence: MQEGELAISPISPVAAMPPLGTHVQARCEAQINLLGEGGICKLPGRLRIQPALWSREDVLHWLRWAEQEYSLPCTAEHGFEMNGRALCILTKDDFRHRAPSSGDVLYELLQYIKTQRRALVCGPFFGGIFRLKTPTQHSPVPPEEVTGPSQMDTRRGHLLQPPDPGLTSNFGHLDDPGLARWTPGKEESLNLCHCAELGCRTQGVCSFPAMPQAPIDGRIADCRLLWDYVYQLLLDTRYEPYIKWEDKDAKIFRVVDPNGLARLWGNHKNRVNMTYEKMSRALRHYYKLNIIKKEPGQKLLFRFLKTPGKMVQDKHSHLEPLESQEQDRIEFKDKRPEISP
Particulars: protein: recombinant; tags: N-terminal GST; dsDNA, one strand shown. Summed up:
as §1

The target in experiment [16] is T11, ELF5 (Homo sapiens, UniProt Q9UKW6-2 1-255).
T11 sequence: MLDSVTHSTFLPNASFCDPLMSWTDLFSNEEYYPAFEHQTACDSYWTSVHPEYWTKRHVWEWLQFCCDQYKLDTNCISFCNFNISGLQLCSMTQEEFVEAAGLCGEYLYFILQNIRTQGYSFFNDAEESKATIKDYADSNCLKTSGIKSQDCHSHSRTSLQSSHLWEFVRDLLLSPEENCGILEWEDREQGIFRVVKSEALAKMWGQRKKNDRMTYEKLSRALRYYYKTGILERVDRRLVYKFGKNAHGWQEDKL
Particulars: protein: recombinant; tags: N-terminal GST; dsDNA, one strand shown. The gist of the method: as §1

For experiment [17], the target named is T12, ETV3 (Homo sapiens, UniProt P41162-2 1-143).
T12 sequence: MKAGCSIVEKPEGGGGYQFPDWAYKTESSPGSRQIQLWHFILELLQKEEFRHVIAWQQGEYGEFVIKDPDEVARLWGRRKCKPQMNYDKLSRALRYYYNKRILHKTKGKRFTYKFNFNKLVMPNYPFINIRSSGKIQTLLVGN
Particulars: protein: recombinant; tags: N-terminal GST; dsDNA, one strand shown. The gist of the method: as §1

The target of experiment [18] is ETV6 (Homo sapiens, UniProt P41212 1-452). Particulars: protein: recombinant; tags: N-terminal GST; dsDNA, one strand shown. The gist of the method: as §1
Sequence of ETV6 (P41212 whole entry): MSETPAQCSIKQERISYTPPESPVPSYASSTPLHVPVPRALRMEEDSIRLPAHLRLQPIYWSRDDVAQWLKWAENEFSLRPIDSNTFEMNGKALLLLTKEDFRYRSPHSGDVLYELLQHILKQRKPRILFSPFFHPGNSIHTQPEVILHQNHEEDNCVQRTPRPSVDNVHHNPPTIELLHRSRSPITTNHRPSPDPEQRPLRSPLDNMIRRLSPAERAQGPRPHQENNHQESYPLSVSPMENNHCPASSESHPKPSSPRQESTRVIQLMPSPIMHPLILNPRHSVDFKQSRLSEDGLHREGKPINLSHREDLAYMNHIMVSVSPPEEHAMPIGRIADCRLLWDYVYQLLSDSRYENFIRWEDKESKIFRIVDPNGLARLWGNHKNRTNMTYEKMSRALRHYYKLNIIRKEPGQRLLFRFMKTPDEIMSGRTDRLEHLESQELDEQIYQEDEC

Sequence of ELF4 (Q99607 whole entry): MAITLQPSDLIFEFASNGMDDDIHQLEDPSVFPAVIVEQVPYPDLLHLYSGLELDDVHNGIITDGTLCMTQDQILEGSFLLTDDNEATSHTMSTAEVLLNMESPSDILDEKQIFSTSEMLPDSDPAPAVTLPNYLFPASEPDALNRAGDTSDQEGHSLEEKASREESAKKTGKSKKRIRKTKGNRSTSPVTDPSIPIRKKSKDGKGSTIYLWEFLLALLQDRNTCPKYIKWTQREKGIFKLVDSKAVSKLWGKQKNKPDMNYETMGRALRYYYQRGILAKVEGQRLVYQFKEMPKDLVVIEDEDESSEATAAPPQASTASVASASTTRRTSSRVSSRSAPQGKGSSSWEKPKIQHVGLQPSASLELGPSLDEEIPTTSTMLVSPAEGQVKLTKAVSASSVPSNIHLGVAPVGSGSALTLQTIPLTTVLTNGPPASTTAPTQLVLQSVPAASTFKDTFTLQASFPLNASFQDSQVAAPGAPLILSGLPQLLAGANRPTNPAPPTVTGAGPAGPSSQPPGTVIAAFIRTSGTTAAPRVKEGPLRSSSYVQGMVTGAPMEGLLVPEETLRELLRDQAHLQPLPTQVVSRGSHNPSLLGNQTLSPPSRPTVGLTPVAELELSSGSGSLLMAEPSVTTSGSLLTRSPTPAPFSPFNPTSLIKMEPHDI
Sequence of CRX (O43186 whole entry): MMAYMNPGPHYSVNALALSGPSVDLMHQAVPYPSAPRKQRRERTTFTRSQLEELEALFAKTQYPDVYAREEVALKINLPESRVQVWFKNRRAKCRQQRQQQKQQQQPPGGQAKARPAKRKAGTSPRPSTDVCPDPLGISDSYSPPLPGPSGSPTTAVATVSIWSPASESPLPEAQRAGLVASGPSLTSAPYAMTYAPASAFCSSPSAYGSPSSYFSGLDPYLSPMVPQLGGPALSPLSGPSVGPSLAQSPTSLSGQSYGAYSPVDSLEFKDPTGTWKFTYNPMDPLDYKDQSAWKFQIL
Sequence of ETV1 (P50549 whole entry): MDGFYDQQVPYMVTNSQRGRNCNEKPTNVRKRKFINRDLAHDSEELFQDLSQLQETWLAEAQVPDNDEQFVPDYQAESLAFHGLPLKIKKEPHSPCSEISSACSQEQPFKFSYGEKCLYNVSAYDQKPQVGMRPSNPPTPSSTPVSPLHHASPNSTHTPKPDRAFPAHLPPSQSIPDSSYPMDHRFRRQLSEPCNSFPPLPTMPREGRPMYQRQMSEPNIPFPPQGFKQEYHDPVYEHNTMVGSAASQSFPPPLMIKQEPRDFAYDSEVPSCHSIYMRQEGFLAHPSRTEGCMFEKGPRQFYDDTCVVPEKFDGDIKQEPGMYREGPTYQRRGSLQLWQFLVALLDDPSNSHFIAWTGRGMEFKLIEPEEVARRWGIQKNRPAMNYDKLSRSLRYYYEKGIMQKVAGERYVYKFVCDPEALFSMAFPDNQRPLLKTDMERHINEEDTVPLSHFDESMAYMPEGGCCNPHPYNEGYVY
Sequence of HSF1 (Q00613 whole entry): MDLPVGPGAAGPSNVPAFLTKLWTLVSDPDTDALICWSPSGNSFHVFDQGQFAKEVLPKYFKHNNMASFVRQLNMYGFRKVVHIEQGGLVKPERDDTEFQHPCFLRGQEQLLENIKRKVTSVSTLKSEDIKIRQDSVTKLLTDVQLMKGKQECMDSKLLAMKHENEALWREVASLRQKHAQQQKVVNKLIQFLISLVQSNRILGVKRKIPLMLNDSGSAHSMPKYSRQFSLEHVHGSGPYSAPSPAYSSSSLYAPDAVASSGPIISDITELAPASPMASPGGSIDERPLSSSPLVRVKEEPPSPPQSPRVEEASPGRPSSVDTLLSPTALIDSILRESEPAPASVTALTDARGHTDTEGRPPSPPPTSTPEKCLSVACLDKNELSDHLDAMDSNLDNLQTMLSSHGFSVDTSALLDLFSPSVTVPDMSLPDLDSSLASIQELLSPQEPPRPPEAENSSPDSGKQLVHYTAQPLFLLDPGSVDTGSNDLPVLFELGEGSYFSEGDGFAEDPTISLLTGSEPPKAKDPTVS
Sequence of ETV5 (P41161 whole entry): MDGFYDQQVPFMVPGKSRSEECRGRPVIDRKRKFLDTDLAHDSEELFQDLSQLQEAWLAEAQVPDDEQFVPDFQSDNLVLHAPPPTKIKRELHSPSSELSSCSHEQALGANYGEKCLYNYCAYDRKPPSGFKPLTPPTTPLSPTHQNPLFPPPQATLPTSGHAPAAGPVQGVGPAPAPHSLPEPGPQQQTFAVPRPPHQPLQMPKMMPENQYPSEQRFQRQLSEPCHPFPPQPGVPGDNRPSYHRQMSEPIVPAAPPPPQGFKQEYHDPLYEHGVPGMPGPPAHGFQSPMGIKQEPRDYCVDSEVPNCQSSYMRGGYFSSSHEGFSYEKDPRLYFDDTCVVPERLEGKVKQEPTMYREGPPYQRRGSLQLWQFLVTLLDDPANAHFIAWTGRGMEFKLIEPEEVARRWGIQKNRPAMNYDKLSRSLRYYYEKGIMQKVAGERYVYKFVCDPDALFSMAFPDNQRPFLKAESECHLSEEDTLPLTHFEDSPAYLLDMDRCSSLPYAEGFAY

Turning to TTTCCC, the binding signal was 1.61 fold enrichment (6-mer frequency, TF over GST control) in experiment [1]; 1.93 fold enrichment (6-mer frequency, TF over GST control) in [2]; 1.57 fold enrichment (6-mer frequency, TF over GST control) in [3]; 1.87 fold enrichment (6-mer frequency, TF over GST control) in experiment [4]; 1.77 fold enrichment (6-mer frequency, TF over GST control) in [5]; 1.47 fold enrichment (6-mer frequency, TF over GST control) in experiment [6]. The binding signal in [7] is 1.58 fold enrichment (6-mer frequency, TF over GST control); in experiment [8], 1.43 fold enrichment (6-mer frequency, TF over GST control); in experiment [9] it was 1.43 fold enrichment (6-mer frequency, TF over GST control); in [10], 1.6 fold enrichment (6-mer frequency, TF over GST control); in experiment [11], 1.57 fold enrichment (6-mer frequency, TF over GST control); in experiment [12], 1.7 fold enrichment (6-mer frequency, TF over GST control). Also, the binding signal is 1.71 fold enrichment (6-mer frequency, TF over GST control) in experiment [13]; 1.45 fold enrichment (6-mer frequency, TF over GST control) in [14]; 1.65 fold enrichment (6-mer frequency, TF over GST control) in experiment [15]; 2.51 fold enrichment (6-mer frequency, TF over GST control) in [16]; 1.75 fold enrichment (6-mer frequency, TF over GST control) in experiment [17]; 1.97 fold enrichment (6-mer frequency, TF over GST control) in experiment [18].
